Results as given in the supplement of paper PMC11732987, “Enantioselective OTUD7B fragment discovery through chemoproteomics screening and high-throughput optimisation” (Communications Chemistry, 2025).

Key:
Experiment in all cases: log2 ratio of Biotin-Ahx-Ub-VS probe labelling (fragment/DMSO); higher = less target engagement (more negative = stronger competition), active = hit call of the paper (q ≤ 0.05, log2 ratio ≤ -1)
Details in all cases: compound concentration: 200 uM; treatment time: 3 h
USP34 = USP34 (UniProt Q70CQ2)
Sequence of USP34 (Q70CQ2 whole entry, the tested form may be a part): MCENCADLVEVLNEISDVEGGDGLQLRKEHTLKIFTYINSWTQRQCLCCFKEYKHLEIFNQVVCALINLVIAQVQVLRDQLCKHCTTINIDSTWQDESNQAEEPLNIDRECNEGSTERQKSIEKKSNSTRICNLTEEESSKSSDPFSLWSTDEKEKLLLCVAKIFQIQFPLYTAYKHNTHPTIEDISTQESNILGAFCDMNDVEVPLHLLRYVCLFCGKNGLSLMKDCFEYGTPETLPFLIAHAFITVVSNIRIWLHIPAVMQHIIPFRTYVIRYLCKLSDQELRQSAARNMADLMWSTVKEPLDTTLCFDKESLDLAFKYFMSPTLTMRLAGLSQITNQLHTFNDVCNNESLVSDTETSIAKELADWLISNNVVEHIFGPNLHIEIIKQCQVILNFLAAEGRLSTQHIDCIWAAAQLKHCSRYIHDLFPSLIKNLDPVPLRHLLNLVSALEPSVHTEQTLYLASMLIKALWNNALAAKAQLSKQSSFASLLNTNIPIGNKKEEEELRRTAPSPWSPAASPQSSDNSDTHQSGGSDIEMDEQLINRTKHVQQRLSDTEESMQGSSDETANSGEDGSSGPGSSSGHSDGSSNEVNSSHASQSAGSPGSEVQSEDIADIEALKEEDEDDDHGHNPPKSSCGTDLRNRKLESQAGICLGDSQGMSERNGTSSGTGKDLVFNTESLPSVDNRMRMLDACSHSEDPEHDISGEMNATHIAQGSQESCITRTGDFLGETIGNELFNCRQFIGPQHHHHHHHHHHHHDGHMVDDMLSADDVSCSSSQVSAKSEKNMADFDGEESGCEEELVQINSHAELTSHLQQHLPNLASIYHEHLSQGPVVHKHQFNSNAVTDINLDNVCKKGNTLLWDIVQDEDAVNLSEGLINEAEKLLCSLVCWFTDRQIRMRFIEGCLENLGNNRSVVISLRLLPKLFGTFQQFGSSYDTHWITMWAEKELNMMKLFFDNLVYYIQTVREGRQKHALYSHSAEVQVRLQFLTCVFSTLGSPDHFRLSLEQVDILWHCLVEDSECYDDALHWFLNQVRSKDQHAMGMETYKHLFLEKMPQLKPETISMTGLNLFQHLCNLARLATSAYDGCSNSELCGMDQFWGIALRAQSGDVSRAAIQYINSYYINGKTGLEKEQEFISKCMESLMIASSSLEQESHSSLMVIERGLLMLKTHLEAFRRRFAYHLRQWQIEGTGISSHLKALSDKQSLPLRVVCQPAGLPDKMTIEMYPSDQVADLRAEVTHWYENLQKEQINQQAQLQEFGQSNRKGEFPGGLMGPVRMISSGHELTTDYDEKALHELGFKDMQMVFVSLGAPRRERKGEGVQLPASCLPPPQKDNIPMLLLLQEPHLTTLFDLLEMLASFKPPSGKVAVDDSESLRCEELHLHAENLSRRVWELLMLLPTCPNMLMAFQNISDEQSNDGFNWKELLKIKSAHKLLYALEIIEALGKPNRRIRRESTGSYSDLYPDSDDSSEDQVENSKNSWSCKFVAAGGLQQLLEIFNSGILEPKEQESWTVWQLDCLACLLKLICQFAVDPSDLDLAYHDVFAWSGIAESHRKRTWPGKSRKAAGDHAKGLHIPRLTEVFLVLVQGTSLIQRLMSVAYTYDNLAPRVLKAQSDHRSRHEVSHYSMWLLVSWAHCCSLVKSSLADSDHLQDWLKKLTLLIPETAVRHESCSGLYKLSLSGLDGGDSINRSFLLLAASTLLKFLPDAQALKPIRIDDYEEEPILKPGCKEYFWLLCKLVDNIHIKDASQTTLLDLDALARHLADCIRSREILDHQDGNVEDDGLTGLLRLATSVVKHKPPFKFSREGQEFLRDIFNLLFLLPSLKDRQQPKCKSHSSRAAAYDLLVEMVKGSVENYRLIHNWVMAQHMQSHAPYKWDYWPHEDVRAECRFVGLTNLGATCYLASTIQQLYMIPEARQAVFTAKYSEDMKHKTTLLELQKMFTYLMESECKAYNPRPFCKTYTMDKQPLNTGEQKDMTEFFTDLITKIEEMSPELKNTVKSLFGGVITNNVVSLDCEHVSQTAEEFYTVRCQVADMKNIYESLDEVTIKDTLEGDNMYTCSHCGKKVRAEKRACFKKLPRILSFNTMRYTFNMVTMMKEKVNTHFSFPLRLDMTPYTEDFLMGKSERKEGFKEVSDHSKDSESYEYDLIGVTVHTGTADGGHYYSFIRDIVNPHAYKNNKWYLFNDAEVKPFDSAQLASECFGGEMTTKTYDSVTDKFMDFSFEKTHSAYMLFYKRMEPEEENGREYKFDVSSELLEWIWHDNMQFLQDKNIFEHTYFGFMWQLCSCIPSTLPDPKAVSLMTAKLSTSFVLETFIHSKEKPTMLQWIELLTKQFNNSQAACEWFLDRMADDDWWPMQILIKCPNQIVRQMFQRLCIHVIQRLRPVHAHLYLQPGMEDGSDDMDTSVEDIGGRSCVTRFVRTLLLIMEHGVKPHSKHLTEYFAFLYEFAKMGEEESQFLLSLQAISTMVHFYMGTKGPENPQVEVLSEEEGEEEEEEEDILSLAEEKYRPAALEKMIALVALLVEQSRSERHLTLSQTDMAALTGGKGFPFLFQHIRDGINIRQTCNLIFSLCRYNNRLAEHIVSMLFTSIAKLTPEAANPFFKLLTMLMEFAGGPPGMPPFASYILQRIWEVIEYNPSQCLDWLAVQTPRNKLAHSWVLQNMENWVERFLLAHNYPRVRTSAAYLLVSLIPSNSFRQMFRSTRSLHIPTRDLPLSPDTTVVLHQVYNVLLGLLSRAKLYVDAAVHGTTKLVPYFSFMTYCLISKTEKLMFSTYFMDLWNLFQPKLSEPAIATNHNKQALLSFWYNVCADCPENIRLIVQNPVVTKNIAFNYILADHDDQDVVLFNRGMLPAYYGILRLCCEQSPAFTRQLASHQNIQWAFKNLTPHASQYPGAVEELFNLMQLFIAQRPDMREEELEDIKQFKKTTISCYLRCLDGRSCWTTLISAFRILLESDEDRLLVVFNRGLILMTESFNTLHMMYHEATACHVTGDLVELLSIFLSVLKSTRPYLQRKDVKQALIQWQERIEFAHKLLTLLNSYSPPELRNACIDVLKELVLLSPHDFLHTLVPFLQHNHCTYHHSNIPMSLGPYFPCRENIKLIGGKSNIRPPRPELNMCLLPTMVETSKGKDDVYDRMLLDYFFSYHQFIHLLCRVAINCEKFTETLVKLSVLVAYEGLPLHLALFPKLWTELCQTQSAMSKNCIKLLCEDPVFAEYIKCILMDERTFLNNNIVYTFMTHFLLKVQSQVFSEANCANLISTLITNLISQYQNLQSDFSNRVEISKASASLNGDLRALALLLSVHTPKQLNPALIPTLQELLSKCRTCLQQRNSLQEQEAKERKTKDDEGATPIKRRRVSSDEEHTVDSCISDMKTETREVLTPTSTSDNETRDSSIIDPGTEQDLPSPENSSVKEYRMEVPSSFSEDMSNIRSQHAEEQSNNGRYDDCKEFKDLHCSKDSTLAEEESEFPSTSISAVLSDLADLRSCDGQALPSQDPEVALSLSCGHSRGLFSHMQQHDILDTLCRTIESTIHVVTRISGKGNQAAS
In short: (§1)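 Each value is an average log2 ratio of fragment to vehicle, tested by unpaired t-test. The underlying Spectronaut label-free quantities were global-median-normalised, and only proteins with ≥2 unique peptides were included. Triplicate HEK293T lysate samples (495 µg) were exposed to fragment at 200 µM or vehicle for 3 h, then to Biotin-Ahx-Ub-VS at 0.5 µM final for 1 h, before NeutrAvidin enrichment of labelled DUBs, LysC and trypsin digestion, and diaPASEF LC-MS/MS.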

USP36 = biological target: T1, USP36 (UniProt Q9P275)
T1 sequence (whole entry): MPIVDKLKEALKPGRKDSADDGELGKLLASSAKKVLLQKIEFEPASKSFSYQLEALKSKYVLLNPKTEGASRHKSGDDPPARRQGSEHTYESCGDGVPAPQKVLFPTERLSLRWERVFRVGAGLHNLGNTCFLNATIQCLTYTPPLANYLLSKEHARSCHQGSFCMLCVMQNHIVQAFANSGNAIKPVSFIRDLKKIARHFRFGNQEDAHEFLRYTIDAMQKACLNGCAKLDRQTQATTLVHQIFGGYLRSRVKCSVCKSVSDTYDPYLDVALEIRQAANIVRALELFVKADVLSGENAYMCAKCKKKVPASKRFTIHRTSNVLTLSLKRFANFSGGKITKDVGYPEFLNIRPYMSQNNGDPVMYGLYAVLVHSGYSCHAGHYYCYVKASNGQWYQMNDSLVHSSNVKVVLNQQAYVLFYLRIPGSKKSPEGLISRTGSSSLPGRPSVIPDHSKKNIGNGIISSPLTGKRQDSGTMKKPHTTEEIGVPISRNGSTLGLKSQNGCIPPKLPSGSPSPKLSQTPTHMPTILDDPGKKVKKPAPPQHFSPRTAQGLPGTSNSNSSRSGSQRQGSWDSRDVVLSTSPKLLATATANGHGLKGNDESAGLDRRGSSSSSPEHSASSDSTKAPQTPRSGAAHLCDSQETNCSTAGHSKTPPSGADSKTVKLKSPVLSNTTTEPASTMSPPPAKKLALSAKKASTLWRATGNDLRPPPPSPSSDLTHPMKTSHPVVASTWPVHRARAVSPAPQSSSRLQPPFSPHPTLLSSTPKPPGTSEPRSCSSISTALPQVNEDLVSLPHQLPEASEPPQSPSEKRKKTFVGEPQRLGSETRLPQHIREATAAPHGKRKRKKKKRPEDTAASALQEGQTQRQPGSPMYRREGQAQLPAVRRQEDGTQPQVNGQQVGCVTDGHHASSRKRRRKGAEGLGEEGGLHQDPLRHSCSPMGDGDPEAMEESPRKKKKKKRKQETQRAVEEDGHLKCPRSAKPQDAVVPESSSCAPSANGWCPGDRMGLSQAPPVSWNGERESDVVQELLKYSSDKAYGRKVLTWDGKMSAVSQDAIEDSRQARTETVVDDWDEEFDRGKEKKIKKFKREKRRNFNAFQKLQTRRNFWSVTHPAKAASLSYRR
In short: as §1

USP38 = biological target: T2, USP38 (UniProt Q8NB14)
T2 sequence (whole entry): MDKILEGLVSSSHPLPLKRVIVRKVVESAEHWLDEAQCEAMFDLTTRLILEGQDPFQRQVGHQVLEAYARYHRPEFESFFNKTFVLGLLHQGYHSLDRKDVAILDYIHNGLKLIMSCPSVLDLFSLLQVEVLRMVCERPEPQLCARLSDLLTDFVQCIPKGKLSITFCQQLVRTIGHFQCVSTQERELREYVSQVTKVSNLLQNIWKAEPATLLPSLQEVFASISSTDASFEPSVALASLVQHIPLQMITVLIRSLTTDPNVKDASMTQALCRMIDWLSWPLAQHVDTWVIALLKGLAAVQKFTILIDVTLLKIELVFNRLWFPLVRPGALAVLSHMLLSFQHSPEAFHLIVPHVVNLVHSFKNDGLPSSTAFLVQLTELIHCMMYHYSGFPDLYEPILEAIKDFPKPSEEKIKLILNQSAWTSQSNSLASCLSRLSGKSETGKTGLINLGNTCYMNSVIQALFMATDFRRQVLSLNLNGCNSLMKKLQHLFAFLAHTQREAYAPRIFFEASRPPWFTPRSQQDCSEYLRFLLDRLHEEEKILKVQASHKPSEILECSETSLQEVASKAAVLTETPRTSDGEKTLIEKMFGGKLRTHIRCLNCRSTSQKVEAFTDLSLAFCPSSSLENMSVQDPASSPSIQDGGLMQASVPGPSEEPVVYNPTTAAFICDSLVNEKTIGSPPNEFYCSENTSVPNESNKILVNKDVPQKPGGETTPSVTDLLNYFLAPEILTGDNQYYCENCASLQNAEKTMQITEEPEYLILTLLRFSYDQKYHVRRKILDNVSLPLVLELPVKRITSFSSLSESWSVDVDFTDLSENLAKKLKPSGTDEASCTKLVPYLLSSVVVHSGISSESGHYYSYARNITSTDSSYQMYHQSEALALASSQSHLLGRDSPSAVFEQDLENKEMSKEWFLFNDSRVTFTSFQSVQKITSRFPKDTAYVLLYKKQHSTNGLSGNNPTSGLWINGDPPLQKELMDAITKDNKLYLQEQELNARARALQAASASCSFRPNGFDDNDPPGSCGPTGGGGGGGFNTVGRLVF
In short: as §1

USP39 = biological target: T3, USP39 (UniProt Q53GS9)
T3 sequence (whole entry): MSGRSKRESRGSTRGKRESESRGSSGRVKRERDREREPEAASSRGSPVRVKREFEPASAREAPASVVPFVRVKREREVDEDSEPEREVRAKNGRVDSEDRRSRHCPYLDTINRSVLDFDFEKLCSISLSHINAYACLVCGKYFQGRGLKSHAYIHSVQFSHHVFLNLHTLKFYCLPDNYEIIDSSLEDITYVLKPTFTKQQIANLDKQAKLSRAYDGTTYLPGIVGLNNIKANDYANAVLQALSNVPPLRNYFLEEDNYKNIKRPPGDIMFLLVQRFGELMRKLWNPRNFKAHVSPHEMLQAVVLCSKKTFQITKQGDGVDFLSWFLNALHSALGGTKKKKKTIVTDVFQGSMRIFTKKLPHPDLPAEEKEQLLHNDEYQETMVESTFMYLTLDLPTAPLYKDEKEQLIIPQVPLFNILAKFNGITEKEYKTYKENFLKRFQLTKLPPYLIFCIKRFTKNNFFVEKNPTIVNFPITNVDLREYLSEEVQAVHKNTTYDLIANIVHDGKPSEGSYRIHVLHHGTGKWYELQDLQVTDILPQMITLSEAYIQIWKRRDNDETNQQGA
In short: as §1

USP4 = biological target: T4, USP4 (UniProt Q13107)
T4 sequence (whole entry): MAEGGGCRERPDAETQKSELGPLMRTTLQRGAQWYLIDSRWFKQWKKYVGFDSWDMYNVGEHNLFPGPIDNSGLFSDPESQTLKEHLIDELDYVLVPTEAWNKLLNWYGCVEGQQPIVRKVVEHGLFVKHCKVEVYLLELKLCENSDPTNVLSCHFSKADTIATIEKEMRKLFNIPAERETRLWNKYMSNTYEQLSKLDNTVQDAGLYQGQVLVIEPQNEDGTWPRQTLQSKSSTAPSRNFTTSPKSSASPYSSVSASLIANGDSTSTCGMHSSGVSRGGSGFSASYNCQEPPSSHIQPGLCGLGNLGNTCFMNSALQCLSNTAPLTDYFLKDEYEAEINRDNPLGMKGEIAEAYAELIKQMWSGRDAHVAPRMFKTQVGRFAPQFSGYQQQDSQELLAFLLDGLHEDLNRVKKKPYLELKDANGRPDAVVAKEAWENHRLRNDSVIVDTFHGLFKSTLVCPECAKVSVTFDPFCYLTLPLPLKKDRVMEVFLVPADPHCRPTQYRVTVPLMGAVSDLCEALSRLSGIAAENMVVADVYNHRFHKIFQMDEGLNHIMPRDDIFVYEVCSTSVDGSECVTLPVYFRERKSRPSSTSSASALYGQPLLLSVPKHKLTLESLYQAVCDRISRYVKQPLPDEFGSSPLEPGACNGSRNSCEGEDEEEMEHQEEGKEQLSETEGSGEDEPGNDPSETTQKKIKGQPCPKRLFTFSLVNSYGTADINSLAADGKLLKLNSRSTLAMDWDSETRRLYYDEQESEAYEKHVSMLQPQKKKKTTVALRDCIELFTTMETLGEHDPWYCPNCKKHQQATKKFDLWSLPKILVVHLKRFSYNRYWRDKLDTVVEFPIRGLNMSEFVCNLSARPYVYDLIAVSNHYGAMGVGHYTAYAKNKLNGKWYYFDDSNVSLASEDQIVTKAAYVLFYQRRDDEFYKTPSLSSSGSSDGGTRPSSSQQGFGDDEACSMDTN
In short: as §1

Measured: log2 ratio of Biotin-Ahx-Ub-VS probe labelling

O=C(CCl)N1CCN2C(=O)CCC2C1 (stereo not given)
inactive: USP34 -0.0311 | USP36 0.272 | USP38 0.0868 | USP39 -0.106 | USP4 -0.0639
